Records with an inconclusive call do not appear. A number with no mark means an inactive call. Active and inactive are the calls of the source. Calls come from the whole dose curve; as a rule, active = well fitted inhibition curve with a large enough effect; inconclusive = small, poorly fitted or top-dose-only effect; inactive = no such curve, though single readings can be large or run the other way.
Assay: qHTS to identify inhibitors of the type 1 interferon - major histocompatibility complex class I in skeletal muscle: primary screen against the NCATS Mechanism Interrogation Plate v5.0 (MIPE) Libary (AID 1347411); note: nearly all actives have a fitted effect of over 65% in size;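 for activity change, negative = inhibition: plate controls were vehicle for no effect and reference inhibitor for full effect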
Conditions: iHSKM cells + IFN-b, HiBiT-tagged MHC-I luminescence, 24 h; series mostly up to 45.8 µM; activity change, negative = inhibition: at the top concentration
How it was run: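 Luminescence from HiBiT-tagged endogenous HLA-B*08:01 served as the MHC class I read-out. CRISPR-engineered C25cl48 human myoblasts received 4.0 ng/ml IFN-beta plus compound for 24 hrs, with an 11-point, 1:3 series topping at 46 uM final.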
Potency is the fitted concentration of half-maximal effect.

| SMILES | activity change, negative = inhibition | Potency |
| --- | --- | --- |
| CCCC(CCC)C(=O)Nc1ccn([C@@H]2O[C@H](CO)[C@@H](O)C2(F)F)c(=O)n1 | -9.89% | – |
| C[C@@H]1COCCN1c1cc(=O)n2c(n1)N(Cc1cncc(Cl)c1)[C@H](C(F)(F)F)CC2 | -6.81% | – |
| CC(C)NC(=O)N1CC[C@H](N=C2Nc3cc(F)ccc3N(CC(F)F)c3ccc(Cl)cc32)C1 | -19.9% [at 8.44 µM] | – |
| C[C@@H]1CN(CC(=O)N2CC(C)(C)c3ncc(Cc4ccc(F)cc4)cc32)[C@@H](CN2CCOC[C@H]2C)CN1 | 40.9% | – |
| CC(C)(CNC(=O)c1cccc(-c2noc(C(F)(F)F)n2)c1)c1coc(-c2ccccc2)n1 | -17.4% | – |
| O=C(N[C@H]1CCC[C@H](CO)C1)C1CCN(c2nc3cc(Cl)c(-c4ccc(Cl)cc4)cc3o2)CC1 | -15.4% | – |
| CC1(C)CN(C(=O)c2ccc(-c3cccc4nc(NC(=O)C5CC5)nn34)cc2)C1 | – | 4.15 µM (active) |
| O=C(Nc1ccc2[nH]nc(-c3ccncc3)c2c1)[C@@H]1CCN(CC(=O)N2CCN(c3ccc(-c4ncccn4)cc3)CC2)C1 | -10.9% | – |
| COC(=O)Nc1cc(Nc2cc(NC3CC3)c3ncc(C#N)n3n2)c(Cl)c(N2CCN(C)CC2)c1 | – | 4.66 µM (active) |
| COC1CCN(C(=O)c2cc(Cc3n[nH]c(=O)c4ccccc34)ccc2F)CC1 | -11.3% | – |
| Cc1nnc(C[C@@H]2C=C(c3ccc(Cl)cc3)c3ccccc3-n3c(C)nnc32)o1 | -34.9% | – |
| O=C(NCCCNc1nc(Nc2cccc(CN3CCOCC3)c2)ncc1C1CC1)C1CCC1 | -27.1% | – |
| CC[C@@H](C)Nc1cc(C(=O)NC2CC3CC[C@@H](C2)N3c2ccc(C(=O)C3CC3)cn2)c(C)cc1C(N)=O (stereo partly drawn) | – | 0.117 µM (active) |

Reference: PubChem BioAssay (NCATS)
